Source: PubChem BioAssay (NCI)
About 79,000 compounds went through this panel and 15% of them were active in at least one assay; those are over-represented in the sample as a whole. Unmarked numbers belong to inactive results. Calls of active or inactive are those of the source. Cut-off read from the data, not from the text of the source: active = growth inhibition above about 70%; inactive = the rest.

Key:
[1] = NCI Yeast Anticancer Drug Screen. Data for the rad50 strain (AID 155);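 note: 0% = growth of vehicle-only cultures of the same strain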; settings: S. cerevisiae rad50 strain growth inhibition, hits give high values
Method in brief: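 Relative growth inhibition (compound vs vehicle) was measured in yeast with a defined repair-gene alteration.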

[2] = NCI Yeast Anticancer Drug Screen. Data for the mec2-1 strain (AID 157); settings: S. cerevisiae mec2-1 strain, hits give high values
Method in brief: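 Using mec2-1 yeast: add compound, measure growth, express inhibition versus vehicle-treated cultures.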

[3] = NCI Yeast Anticancer Drug Screen. Data for the sgs1 mgt1 strain (AID 161);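 note: 0% = growth of cultures given vehicle only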; settings: S. cerevisiae sgs1 mgt1 strain, hits give high values
Method in brief: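 Growth of a repair-deficient yeast mutant was monitored after compound treatment and expressed as inhibition relative to vehicle-treated cultures.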

[4] = NCI Yeast Anticancer Drug Screen. Data for the cln2 rad14 strain (AID 165);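 note: 0% = growth equal to vehicle treated cultures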; settings: S. cerevisiae cln2 rad14 strain, hits give high values
Method in brief: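 Yeast strain cln2 rad14, bearing defects in cell cycle control and DNA repair, serves as the test system; values reflect growth inhibition compared with vehicle.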

[5] = NCI Yeast Anticancer Drug Screen. Data for the bub3 strain (AID 167); settings: S. cerevisiae bub3 mutant strain, hits give high values
Method in brief: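 Screening used yeast with an engineered genetic alteration affecting cell cycle control. Compound-exposed cultures were compared with vehicle cultures, and reduced growth was taken as inhibition.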

[6] = NCI Yeast Anticancer Drug Screen. Data for the mlh1 rad18 strain (AID 175); settings: S. cerevisiae mlh1 rad18 strain growth inhibition, hits give high values
Method in brief: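 Steps: expose repair-defective yeast to compound; measure growth; express inhibition against vehicle-treated controls.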

[7] = at 5.0 µM (retest, dose inferred, filed as 0.5)
[8] = at 50.0 µM (retest, dose inferred, filed as 5.0)

| Structure (SMILES) | growth inhibition [1, 7] | growth inhibition [1, 8] | growth inhibition ([1]; at 50.0 µM) | growth inhibition [2, 7] | growth inhibition [2, 8] | growth inhibition ([2]; at 50.0 µM) | growth inhibition [3, 7] | growth inhibition [3, 8] | growth inhibition ([3]; at 50.0 µM) | growth inhibition [4, 7] | growth inhibition [4, 8] | growth inhibition ([4]; at 50.0 µM) | growth inhibition [5, 7] | growth inhibition [5, 8] | growth inhibition ([5]; at 50.0 µM) | growth inhibition [6, 7] | growth inhibition [6, 8] | growth inhibition ([6]; at 50.0 µM) |
| --- | --- | --- | --- | --- | --- | --- | --- | --- | --- | --- | --- | --- | --- | --- | --- | --- | --- | --- |
| CCCCCCCCNS(=O)(=O)c1ccc(N)cc1 | 4% | 9% | 80.8% (active) | 0% | 2% | 25.2% | 7% | 2% | 70.5% (active) | 2% | 0% | 16.8% | 1% | 0% | 61.2% | 6% | 2% | 79.2% (active) |
| O=C(c1ccccc1)c1ccc(Cl)cc1 | -1% | -16% | 66.2% | -3% | -5% | 37.4% | 2% | 4% | 74.2% (active) | 1% | 2% | -3% | -42% | 0% | 73.8% (active) | 1% | 2% | 81.5% (active) |
| Oc1cccc2ccncc12 | 7% | 9% | 29.3% | -14% | 14% | 20.4% | 3% | 16% | 22.1% | 13% | 29% | 9.05% | 2% | 14% | 21.1% | 2% | 43% | 58.4% |
| O=C1C(C(O)(C(F)(F)Cl)C(F)(F)Cl)CCC1C(O)(C(F)(F)Cl)C(F)(F)Cl (stereo not given) | 92% (active) | 99% (active) | 99.8% (active) | 95% (active) | 100% (active) | 99.5% (active) | 95% (active) | 99% (active) | 99.8% (active) | 94% (active) | 99% (active) | 99.4% (active) | 78% (active) | 99% (active) | 98.1% (active) | 95% (active) | 99% (active) | 99.5% (active) |
| COc1ccc2c(c1)CN1C(CCC3c4ccccc4NC31)C2 (stereo not given) | -17% | 16% | 88.5% (active) | -5% | 11% | 72.3% (active) | -5% | 30% | 86.7% (active) | 26% | 11% | 51.3% | -35% | 13% | 61.6% | -12% | 27% | 90.5% (active) |
